Shown are actives, neighbours in structure and some others; about 1.9% of the full set was active somewhere.
Fam108B inh: Fam108B inhibition, counter-screen for RBBP9 inhibitors. inhibition, % at 9.51 µM. AID 1947. recombinant Fam108B, FP-Rh probe fluorescence polarization. hit rate 0.33% among 300,000;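 active = inhibition above the screen mean inhibition plus 3 SD, computed separately per campaign, cut at about 18% in these data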;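 also: inhibitors lower polarization as less probe binds the enzyme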
LYPLA2 inh: LYPLA2 (human) inhibition in PME1 counter-screen; O95372; recombinant LYPLA2, FP-Rh probe fluorescence polarization; hit rate 0.38% among 320,000; inhibition, % at 5.9 µM;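 active = inhibition above the screen-wide mean plus 3 SD, limit set per campaign, cut at about 26% in these data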;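 also: 0% = LYPLA2 with DMSO and 100% = wells lacking LYPLA2 enzyme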
LYPLA1 inh: blocks human lysophospholipase 1, a PME1 counter-screen | AID 2174 | hit rate 0.16% among 320,000 | O75608 | inhibition, % at 5.9 µM | recombinant LYPLA1, FP-Rh probe fluorescence polarization;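 active = inhibition above the mean of all tested compounds plus 3 SD, set per campaign, cut at about 14% in these data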;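 also: inhibitors block serine hydrolase probe labeling of LYPLA1 so polarization falls; 0% = enzyme with DMSO and 100% = wells lacking LYPLA1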
PREPL inhibitor: inhibits the human prolyl oligopeptidase-like enzyme. recombinant PREPL, fluorescence polarization activity-based probe. inhibition, % at 5.96 µM. hit rate 0.68% among 320,000; in the data active = inhibition above about 43%;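 also: 0% = enzyme with DMSO and 100% = wells lacking enzyme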
Target sequence (Q4J6C6 whole entry, looked up): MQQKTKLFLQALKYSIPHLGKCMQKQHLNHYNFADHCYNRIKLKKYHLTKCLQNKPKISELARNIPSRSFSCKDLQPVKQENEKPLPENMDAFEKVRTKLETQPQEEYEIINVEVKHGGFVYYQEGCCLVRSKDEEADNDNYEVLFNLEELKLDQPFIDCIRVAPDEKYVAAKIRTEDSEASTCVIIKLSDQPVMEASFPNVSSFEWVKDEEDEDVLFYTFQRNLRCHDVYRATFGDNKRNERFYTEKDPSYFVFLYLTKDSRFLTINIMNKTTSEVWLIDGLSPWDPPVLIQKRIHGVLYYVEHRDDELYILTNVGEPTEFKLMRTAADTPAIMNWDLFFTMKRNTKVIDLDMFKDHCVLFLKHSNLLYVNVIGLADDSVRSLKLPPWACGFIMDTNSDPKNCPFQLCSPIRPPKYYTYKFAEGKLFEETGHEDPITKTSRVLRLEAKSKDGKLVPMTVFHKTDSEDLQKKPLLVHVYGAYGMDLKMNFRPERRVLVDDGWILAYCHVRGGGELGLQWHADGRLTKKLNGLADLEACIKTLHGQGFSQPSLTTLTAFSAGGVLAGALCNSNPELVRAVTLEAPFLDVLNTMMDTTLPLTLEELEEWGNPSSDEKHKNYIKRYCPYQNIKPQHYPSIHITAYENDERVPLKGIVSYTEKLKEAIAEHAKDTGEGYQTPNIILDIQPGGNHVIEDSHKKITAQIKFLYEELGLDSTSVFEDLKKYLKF
GSTO1 inh: blocks human GSTO1 in RBBP9 counter-screen | P78417 | recombinant GSTO1, activity-based probe fluorescence polarization | inhibition, % at 5.96 µM | hit rate 1.1% among 300,000 | AID 1974;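 active = inhibition above the campaign mean inhibition plus 3 SD, cut at about 35% in these data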;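 also: 0% = GSTO1-1 with DMSO and 100% = wells lacking GSTO1-1 enzyme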
PME-1 primary: PME-1 (human) inhibition; hit rate 0.53% among 320,000; Q9Y570; recombinant PME-1, FP-Rh probe fluorescence polarization; inhibition, % at 5.9 µM;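 active = inhibition above the campaign mean of all compounds plus 3 SD, cut at about 26% in these data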;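 also: competitive labeling of PME-1 active site by serine hydrolase directed probe; 0% = PME-1 with DMSO and 100% = wells lacking PME-1 enzyme; inhibitors block probe labeling so polarization falls and inhibition rises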
GSTO1 confirm: confirmation of human GSTO1 inhibitors | shares compounds with GSTO1 inh | recombinant GSTO1, probe fluorescence polarization | inhibition, % at 5.96 µM | hit rate 54% among 2,400;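 active = inhibition above the primary screen's cutoff, its mean inhibition plus 3 SD, cut at about 35% in these data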;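 also: loss of polarization as inhibitors block binding of rhodamine sulfonate ester activity probe; 0% = GSTO1 with DMSO and 100% = wells lacking GSTO1 enzyme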
GSTO1 ABPP inh: inhibitors of recombinant human GSTO1. shares compounds with GSTO1 inh. gel ABPP SE-Rh probe fluorescence. inhibition, % at 1 µM. hit rate 30% among 130;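 active = inhibition of the enzyme GSTO1 above about 75%, limit read from the data; inactive = inhibition below that limit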
* = called active by the depositor; · = not tested or not shown.

SMILES	Fam108B inh	LYPLA2 inh	LYPLA1 inh	PREPL inhibitor	GSTO1 inh	PME-1 primary	GSTO1 confirm	others
COc1ccc(C2C(O)C(c3c[nH]c4ccccc34)=NN2C(=O)CCl)cc1 (stereo not given)	3	6	-4	4	88*	5	93*
Oc1ccc(/C=N/N=C(c2ccccc2)c2ccccc2)c(O)c1O	12	-15	-11	14	54*	22	3
CC(C)(C)OC(=O)N1CC=C2C(C#N)=C(N)C(C#N)(C#N)C(c3cccs3)C2C1 (stereo not given)	-5	-4	1	-4	2	9	·
CC(=O)c1c(C(C)=O)c(C)n(-c2cccc([N+](=O)[O-])c2)c1C	1	4	1	13	14	0	·
CC[C@H](C)/C=C/C1=CC2=C(Cl)C(=O)[C@@]3(C)OC(=O)C(C(=O)[C@H](C)[C@@H](C)O)=C3C2=CO1	5	-2	-1	1	47*	-4	32
CC(C)c1ccc(NC(=O)C2CCCCC2C(=O)O)cc1 (stereo not given)	-2	-4	-1	-6	0	-4	·
COc1ccc(CN(C)C(=O)COc2cccc(-n3cnnn3)c2)cc1OC	·	·	·	8	·	·	·
Cc1cccc(C)c1NC(=S)NCCc1ccc(O)c(O)c1	-3	1	2	6	38*	7	7
CC1=CCC[C@H]2[C@H](C1)C(=O)C[C@@H](C)[C@]2(C)CC/C(=C/CO)CO	·	·	·	4	·	·	·
CCc1noc(C)c1C(=O)Nc1ccc(-c2nnc3n2CCCCC3)cc1	2	0	0	5	2	-3	·
Cc1ccc(C(=O)NNc2cc(N3CCCC3)nc(N3CCCC3)n2)cc1	2	-2	0	30	49*	-2	72*
CN(c1cccc(NC(=O)Nc2cccc(Cl)c2)c1)S(C)(=O)=O	-3	-23	-20	-9	-34	-18	·
COc1ccc([C@H]2CC(=O)C=C(c3cccc(OC)c3)C2)cc1	·	3	-3	-6	·	7	·
CCc1cccc2c(C(=O)COC(=O)c3ccc([N+](=O)[O-])s3)c[nH]c12	13	1	-4	10	53*	29*	26
O=C1CCCc2c1[nH]c1ccccc21	1	-2	2	16	-5	3	·
Cc1cc(C(=O)CCl)c(C)n1-c1cccc([N+](=O)[O-])c1	1	15	0	3	96*	22	94*
CCN(c1ccc(NC(=O)COC(=O)CCC(=O)c2ccc(F)cc2)cc1)C(C)C	-1	0	3	4	38*	4	24
Fc1ccccc1-c1csc(=Nc2cccnc2)n1CCCn1ccnc1	-3	1	0	16	41*	-4	5
COc1cc2cc(C(=O)N/N=C/c3ccc(F)cc3)[nH]c2cc1OC	6	-2	-4	28	3	-14	·
CCCCCOC(=O)c1c(N)n(CCOC)c2nc3ccccc3nc12	10	5	0	21	65*	-1	18
NC(=O)c1cc(N)ccc1N1CCCC1	4	9	2	26	51*	0	5
COc1ccc(C(=O)N/N=C/c2ccc3cccc(O)c3n2)cc1	2	-12	-10	19	41*	-14	6
COc1ccc(NC(=O)CN(C)C(=O)C2=NN(c3ccccc3)C(=O)CC2)cc1	·	5	5	7	·	-4	·
O=C(O)C1Nc2c(C(F)(F)F)ccc(Cl)c2C2C=CCC12 (stereo not given)	-3	6	2	18	10	1	·
COc1ccc(S(=O)(=O)N2CCOCC2)cc1NC(=O)c1sccc1C	·	3	3	6	·	1	·
SMILES	Fam108B inh	LYPLA2 inh	LYPLA1 inh	PREPL inhibitor	GSTO1 inh	PME-1 primary	GSTO1 confirm	others
CCN(CC)c1ccc(/C=N/NC(=O)c2cccc(S(=O)(=O)Nc3ccccc3OC)c2)cc1	3	-13	-12	23	1	11	·
CC(=O)Oc1ccc(OC(C)=O)c(SCCCCCN2CCOCC2)c1	3	1	2	1	79*	0	6
CCC(C)(C)C1CCC(=NNc2nc3ccccc3[nH]2)CC1 (stereo not given)	0	1	0	29	11	-16	·
COc1ccccc1C(C)NC(=O)c1ccc(NC(=O)CC2SC(N3CCCC3)=NC2=O)cc1 (stereo not given)	·	1	-4	19	·	-1	·
O=C(COC(=O)C1CC1)Nc1nc(-c2ccc(F)c(F)c2)cs1	0	3	-2	-14	1	-2	·
O=S(=O)(NCc1ccccc1)c1cccc(S(=O)(=O)N2CCOCC2)c1	4	0	3	17	1	15	·
CC1CC(C)CN(CC(O)COCCOc2ccc(Br)cc2)C1 (stereo not given)	-1	1	1	24	2	4	·
CC/C(=N/Nc1ccccc1C)c1cnnc(SC)n1	4	4	3	2	44*	-4	2
CC1=NN(c2ccccc2)C(=O)/C1=C/c1cc2cc(C)ccc2nc1N1CCCCC1	6	3	1	4	68*	15	4
CC1CCc2c(sc3nc(C(C)(C)C)nc(N4CCN(C(=O)CCl)CC4)c23)C1 (stereo not given)	4	2	1	3	73*	1	74*	GSTO1 ABPP inh=70
C=CCN(C(=O)CC(NC(C)=O)c1ccccc1)c1nc(-c2ccc(S(C)(=O)=O)cc2)cs1 (stereo not given)	-4	-6	-4	-10	0	-1	·
COc1ccc(/C=C2/C(=O)N(c3ccccc3)N=C2C)cc1	5	-1	0	12	47*	-1	11
Cc1c(C(C)C[C@H](C)O)oc(=O)c2c1Oc1c(C)c(C(C)C[C@H](C)O)oc(=O)c1C2 (stereo not given in full)	·	-1	1	7	·	2	·
CCc1cc[n+](C2=C([O-])c3ccccc3C(=O)/C2=N\S(=O)(=O)c2cccs2)cc1	10	2	-4	38	83*	7	82*
Cc1onc(-c2ccccc2)c1C(=O)NCc1ccccc1F	2	-2	0	-5	-2	-1	·
COc1ccc(OC)c2sc(N3CCN(C(=O)c4ccc([N+](=O)[O-])s4)CC3)nc12	0	-1	-4	35	54*	6	10
COc1ccc([C@@H]2OC2(C(N)=O)C(N)=O)cc1	-3	1	-1	-4	-5	1	·
O=C(O)Cc1cc(I)c(Oc2ccc(O)c(I)c2)c(I)c1	10	3	-1	-5	62*	-2	56*
NCCCCCNC(=O)c1nc[nH]c1C(=O)NCC(=O)OCc1ccccc1	·	·	·	5	·	·	·
COc1cc2c(C#N)c(N3CCCCC3)nc(N)c2c(N)n1	8	-2	2	36	-2	16	·
O=c1[nH]c2ccc(Br)cc2c(-c2ccccc2)c1CN1CCOCC1	0	-5	-1	13	64*	1	2
O=C(NCCN1CCOCC1)NC1(C(F)(F)F)Oc2ccc(Cl)cc2O1 (stereo not given)	0	-7	-1	1	49*	-2	6
O=C(OCC(=O)c1c[nH]c2ccccc12)c1ccc([N+](=O)[O-])s1	8	1	-3	10	46*	16	15

Screens (PubChem)
